# From PubChem BioAssay (Tox21)
# A number with no mark means an inactive call. Inconclusive results are not listed. Entries that show only a call come without a potency. Calls of active or inactive are those of the source. Unless noted, calls come from the whole dose curve; as a rule, active = well fitted curve in the direction sought with a large enough effect in the repeat runs; inconclusive = weak or mixed curves; inactive = no such curve, though single readings can be large; an effect the other way counts as inactive or inconclusive.
# Experiments:
# [1] = qHTS assay to identify small molecule antagonists of the estrogen related receptor (ERR) signaling pathway - cell viability counter screen (AID 1224818);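 note: viability measured after 17.5 h of compound exposure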
# Summary of the method: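 ERR reporter cells plated 6 h at 37 C/5% CO2, then compounds in DMSO pin-transferred and incubated 17.5 h at 37 C. Viability read as CellTiter-Fluor fluorescence after 30 min at 37 C.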
# [2] = qHTS assay to identify small molecule antagonists of the estrogen related receptor (ERR) signaling pathway (AID 1224819; note: nearly all actives have a fitted effect of over 50% in size; note: potency is the fitted concentration of half-maximal effect)
# Summary of the method: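 ERR reporter cells were plated at 2,000 cells/well and left 6 h at 37 C/5% CO2 before pin-tool transfer of compounds in DMSO. After 18 h at 37 C, One-Glo was added and luminescence was read 30 min later at room temperature.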
# [3] = qHTS assay to identify small molecule agonists of the estrogen related receptor (ERR) signaling pathway (AID 1224820)
# Summary of the method: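 Quantitative HTS of the LOPAC library used NTP ERR reporter cells treated 18 h at 37 C. Signal is luminescence after One-Glo addition and a 30 min room-temperature incubation.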
# [4] = tested on: estrogen-related receptor alpha (ERRalpha) with PGC-1alpha coactivator, human; experiment: qHTS assay to identify small molecule antagonists of the estrogen related receptor signaling pathway with the pleiotropic PPARgamma coactivator (PGC) (AID 1224821; calls by dose curve;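 note: lower luminescence signal means antagonism of PGC/ERR signalling; nearly all actives have a fitted effect of over 50% in size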)
# Summary of the method: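 Quantitative HTS for antagonism: PGC/ERR cells received compounds after 6 h attachment and were incubated 18 h at 37 C, with luminescence (One-Glo) as the endpoint.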
# [5] = qHTS assay to identify small molecule antagonists of the estrogen related receptor signaling pathway with the pleiotropic PPARgamma coactivator (PGC) cell viability counter screen (AID 1224822)
# Summary of the method: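 PGC/ERR cells were seeded at 2,000 cells/well, rested 6 h at 37 C/5% CO2, then given compounds in DMSO by pin tool and incubated 17.5 h at 37 C. Viability came from CellTiter-Fluor fluorescence after 30 min.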
# [6] = qHTS assay to identify small molecule antagonists of the estrogen related receptor (ERR) signaling pathway from Tox21 library - cell viability counter screen (AID 1224834); note: nearly all actives have a fitted effect of over 30% in size
# Summary of the method: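 ERR reporter cells were plated 6 h before compound addition, then exposed to test compounds in DMSO for 17.5 h at 37 C. Viability was read as CellTiter-Fluor fluorescence after a 30-minute incubation at 37 C.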
# [7] = qHTS assay to identify small molecule antagonists of the estrogen related receptor signaling pathway with the pleiotropic PPARgamma coactivator (PGC) from Tox21 10K library - cell viability counter screen (AID 1224840; active = well fitted cell-killing curve with a large enough effect in the repeat runs, not every such curve was filed as active; note: nearly all actives have a fitted effect of over 40% in size)
# Summary of the method: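 PGC/ERR cells were seeded at 2,000 cells/well and left 6 hours at 37 C/5% CO2 before pin-tool addition of compounds in DMSO. After 17.5 hours at 37 C, CellTiter-Fluor was added and fluorescence read 30 minutes later.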
# [8] = qHTS assay to identify small molecule antagonists of the estrogen related receptor signaling pathway with the pleiotropic PPARgamma coactivator (PGC) from Tox21 10K library (AID 1224841; call rule not given here; note: actives are mostly falling curves and most rising ones were filed inactive; nearly all actives have a fitted effect of over 50% in size)
# Summary of the method: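 PGC/ERR reporter cells were seeded at 2,000 cells/well and held 6 hours at 37 C/5% CO2 before pin-tool addition of compounds in DMSO. After 18 hours at 37 C, One-Glo was added and luminescence read after 30 minutes at room temperature.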
# [9] = qHTS assay to identify small molecule agonists of the estrogen related receptor signaling pathway with the pleiotropic PPARgamma coactivator (PGC) from Tox21 10K library (AID 1224842); note: nearly all actives have a fitted effect of over 15% in size
# Summary of the method: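 PGC/ERR reporter cells (NTP line) were seeded 2,000 per well, rested 6 h at 37 C/5% CO2, then pin-dosed with compounds in DMSO for 18 h at 37 C; luciferase read by One-Glo luminescence after 30 min at room temperature.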
# [10] = qHTS assay to identify small molecule antagonists of the estrogen related receptor (ERR) signaling pathway from Tox21 library (AID 1224848); note: nearly all actives have a fitted effect of over 50% in size
# Summary of the method: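 Cells: ERR line, 2,000/well; 6 h preincubation 37 C/5% CO2. Cpd in DMSO via pin tool; 18 h, 37 C. ONE-Glo, 30 min RT, luminescence.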
# [11] = qHTS assay to identify small molecule agonists of the estrogen related receptor (ERR) signaling pathway from Tox21 library (AID 1224849; calls by dose curve; note: nearly all actives have a fitted effect of over 15% in size); settings: ERR reporter cell line, ONE-Glo luciferase, 18 h; at 92.4 µM (top of the series) unless noted
# Summary of the method: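 ERR reporter cell line (NTP) seeded, rested 6 h at 37 C/5% CO2, then pinned with Tox21 compounds in DMSO. After 18 h at 37 C, ONE-Glo luciferase luminescence was read following 30 min at room temperature.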
# [12] = biological target: Acetylcholinesterase (Homo sapiens) (UniProt P22303); experiment: Acetylcholinesterase (AChE) small molecule antagonists: colormetric cell-based qHTS assay (AID 1347395; calls by dose curve; note: nearly all actives have a fitted effect of over 30% in size)
# Summary of the method: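 Cells (SH-SY5Y, 2,000 per well) are seeded and left overnight at 37 C. Compound is added for 30 min, then DTNB and acetylthiocholine for a further 90 min at 37 C before absorbance-based thiocholine detection.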
# [13] = biological target: Acetylcholinesterase (Homo sapiens) (UniProt P22303); experiment: Acetylcholinesterase (AChE) small molecule antagonists: enzyme-based qHTS assay (AID 1347397; calls by dose curve; note: nearly all actives have a fitted effect of over 55% in size); settings: Potency: AChE enzyme activity inhibition; outcome: AChE enzyme activity inhibition
# Summary of the method: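 Recombinant human AChE, dispensed at 50 mU/mL, was preincubated with Tox21 10K compounds or DMSO vehicle for 30 min at room temperature. DTNB plus acetylthiocholine was then added, and thiocholine was measured colorimetrically after a further 10 min.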
# [14] = biological target: Acetylcholinesterase (Homo sapiens) (UniProt P22303); experiment: Acetylcholinesterase (AChE) small molecule antagonists: fluorescence cell-based qHTS assay (AID 1347398; calls by dose curve; note: nearly all actives have a fitted effect of over 50% in size); settings: Potency: AChE activity; outcome: AChE activity
# Summary of the method: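 Human SH-SY5Y cells were plated overnight at 37 C, exposed to compound for 30 min at 37 C, 5% CO2, then given acetylthiocholine plus Thiolite Green for 40 min at room temperature; thiocholine fluorescence (Ex/Em 490/520 nm) reports endogenous AChE activity.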
# [15] = biological target: Acetylcholinesterase (Homo sapiens) (UniProt P22303); experiment: Acetylcholinesterase (AChE) small molecule antagonists: enzyme-based qHTS assay with human liver microsomes (AID 1347399; calls by dose curve; note: nearly all actives have a fitted effect of over 60% in size); settings: Potency: qHTS inhibition; outcome: qHTS inhibition
# Summary of the method: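 Recombinant human AChE (50 mU/mL in the enzyme mix) and human liver microsomes (0.25 mg/mL final) were preincubated with compound and NADPH (0.25 mg/mL final) for 30 min at 37 C. Acetylthiocholine/DTNB was then added; thiocholine was read colorimetrically after 10 min at room temperature.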
# [16] = qHTS assay to identify small molecule agonists of the estrogen related receptor signaling pathway with the pleiotropic PPARgamma coactivator (PGC) (AID 1224823)
# Summary of the method: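 Cell-based luciferase assay in the NTP-supplied PGC/ERR line, 2,000 cells/well; 18 h compound exposure at 37 C, luminescence after One-Glo.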
# Acetylcholinesterase (Homo sapiens), sequence (P22303 whole entry, looked up): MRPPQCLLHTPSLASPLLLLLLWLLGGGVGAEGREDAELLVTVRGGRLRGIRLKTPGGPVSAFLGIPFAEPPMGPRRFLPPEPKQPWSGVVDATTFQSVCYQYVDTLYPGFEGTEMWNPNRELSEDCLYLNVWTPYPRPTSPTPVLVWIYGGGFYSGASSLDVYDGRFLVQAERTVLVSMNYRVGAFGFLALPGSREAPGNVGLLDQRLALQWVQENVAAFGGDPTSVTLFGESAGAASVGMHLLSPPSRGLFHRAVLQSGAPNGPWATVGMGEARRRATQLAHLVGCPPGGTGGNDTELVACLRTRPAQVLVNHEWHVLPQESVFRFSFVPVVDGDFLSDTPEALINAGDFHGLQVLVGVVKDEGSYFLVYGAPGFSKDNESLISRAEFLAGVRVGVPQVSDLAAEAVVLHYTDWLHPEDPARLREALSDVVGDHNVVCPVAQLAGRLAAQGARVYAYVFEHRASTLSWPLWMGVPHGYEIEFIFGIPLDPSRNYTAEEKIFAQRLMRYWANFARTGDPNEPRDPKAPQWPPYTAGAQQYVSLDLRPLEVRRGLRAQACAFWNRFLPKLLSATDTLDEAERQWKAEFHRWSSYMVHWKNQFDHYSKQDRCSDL
smiles,measurement,setting,value
CC(N)C(=O)OC(C)(C)Cc1ccc(Cl)cc1 (stereo unspecified),Potency,[1],inactive
same,Potency,[2],inactive
same,Potency,[3],inactive
same,Potency,[4],inactive
same,Potency,[5],inactive
same,Potency,[6],inactive
same,Potency,[7],inactive
same,Potency,[8],inactive
same,Potency,[9],inactive
same,Potency,[10],inactive
same,"activity change, positive = activation",[11],8.82% [at 42.5 µM]
same,Potency,[12],inactive
same,Potency,[13],inactive
same,Potency,[14],inactive
same,Potency,[15],inactive
C[C@]12Cc3cn4c(nc3C=C1CCC1C2CC[C@@]2(C)[C@H]1CC[C@@]2(O)C#N)nc1ccccc14 (stereo partly specified),Potency,[1],inactive
same,Potency,[2],10.6 µM (active)
same,Potency,[3],inactive
same,Potency,[16],inactive
NC(=O)c1ccc(OCC(O)CN2CC=C(c3ccc(F)cc3)CC2)cc1 (stereo unspecified),Potency,[1],inactive
same,Potency,[4],inactive
same,Potency,[5],inactive
Cc1cc([C@@H]2CCCN2C)on1,Potency,[1],inactive
same,Potency,[2],inactive
same,Potency,[4],inactive
same,Potency,[5],inactive
same,Potency,[16],inactive
CN(N=O)c1cc(O)ccc1O,Potency,[1],inactive
same,Potency,[2],inactive
same,Potency,[5],inactive
same,Potency,[16],inactive
CCN(CC)c1ncnc2c1ncn2[C@@H]1O[C@H](COP(=O)(O)OP(=O)(O)C(Br)(Br)P(=O)(O)O)[C@@H](O)[C@H]1O,Potency,[1],inactive
same,Potency,[2],inactive
same,Potency,[4],inactive
same,Potency,[5],inactive
same,Potency,[16],inactive
Cc1[nH]c2ccc(O)cc2c1CCN,Potency,[1],inactive
same,Potency,[2],inactive
same,Potency,[4],inactive
same,Potency,[5],inactive
same,Potency,[16],inactive
CCCC[N+]1(C)C2CC(OC(=O)[C@H](CO)c3ccccc3)CC1C1OC12 (stereo partly specified),Potency,[1],inactive
same,Potency,[5],inactive
CN1CCc2cc(O)cc3c2[C@H]1Cc1ccc(O)c(O)c1-3,Potency,[1],inactive
same,Potency,[3],inactive
same,Potency,[4],inactive
same,Potency,[16],inactive
CCS(=O)(=O)Nc1cccc(C(=C2CCCCC2)c2cnc[nH]2)c1,Potency,[1],inactive
same,Potency,[3],inactive
same,Potency,[5],inactive
same,Potency,[16],inactive
COC(=O)[C@@H](N)CCCN=C(N)N[N+](=O)[O-],Potency,[1],inactive
same,Potency,[5],inactive
Cc1nccc2c1[nH]c1ccccc12,Potency,[1],inactive
same,Potency,[3],inactive
same,Potency,[5],inactive
